In ChEMBL document CHEMBL1961873, “Compounds: GSK PKIS; Assays: Nanosyn kinase panel” (2012) one finds inhibition data, which are given here for 16 compounds.
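Note: value is the mean inhibition, from GSK PKIS.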

The target of the test is Protein kinase C eta type (Homo sapiens) (UniProt P24723). The note with it: at 1 µM.
Protein kinase C eta type (Homo sapiens), sequence (P24723 whole entry): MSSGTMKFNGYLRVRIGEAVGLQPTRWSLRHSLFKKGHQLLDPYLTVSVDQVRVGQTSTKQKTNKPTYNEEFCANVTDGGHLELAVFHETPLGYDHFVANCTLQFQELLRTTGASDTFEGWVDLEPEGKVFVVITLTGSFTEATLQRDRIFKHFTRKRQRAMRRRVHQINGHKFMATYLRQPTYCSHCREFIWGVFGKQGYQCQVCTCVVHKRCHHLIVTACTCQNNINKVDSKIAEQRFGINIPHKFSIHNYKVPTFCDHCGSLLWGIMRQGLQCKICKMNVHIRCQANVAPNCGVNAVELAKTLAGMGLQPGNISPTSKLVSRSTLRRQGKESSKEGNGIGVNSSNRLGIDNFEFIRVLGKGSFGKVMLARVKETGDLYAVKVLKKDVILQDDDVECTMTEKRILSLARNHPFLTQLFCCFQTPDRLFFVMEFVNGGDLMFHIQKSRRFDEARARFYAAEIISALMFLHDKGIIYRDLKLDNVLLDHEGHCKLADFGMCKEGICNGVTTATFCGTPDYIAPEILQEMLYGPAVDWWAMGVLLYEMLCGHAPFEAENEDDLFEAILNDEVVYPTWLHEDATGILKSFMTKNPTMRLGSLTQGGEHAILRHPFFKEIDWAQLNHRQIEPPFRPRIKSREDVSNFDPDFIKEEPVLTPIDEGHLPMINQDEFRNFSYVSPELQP
With `C[C@@H](Oc1cc(-n2cnc3ccc(OCC4CCN(C)CC4)cc32)sc1C(N)=O)c1ccccc1Cl`, the inhibition amounted to 5.34%.

For `CCc1cccc(CC)c1/C=C/c1cncc(C(=O)NC)c1`, the inhibition is -0.26%. In the case of `CS(=O)(=O)CCNCc1cc(-c2cc3c(Nc4ccc(OCc5cccc(F)c5)c(Cl)c4)ncnc3s2)cs1` it was 7.05%; in that of `Cc1nnc(-c2ccc(C)c(-c3ccc(C(=O)NCc4ccc(Cl)cc4)cc3)c2)o1`, 7.5%.

As for `CN1CCN(CCCNc2nc3ccc(Oc4ccc(NC(=O)Nc5cc(C(F)(F)F)ccc5F)cc4)cc3[nH]2)CC1`, the inhibition came to 1.68%. The result for `NS(=O)(=O)c1ccc(N/N=C2\C(=O)Nc3ccc(-c4cnco4)cc32)cc1` reads 1.24%; that for `Fc1ccc(-c2ncn(C3CCNCC3)c2-c2ccnc(Oc3ccc4c(c3)OCO4)n2)cc1`, 4.75%; that for `COc1ccc(C2=C(N3CCc4ccccc43)C(=O)NC2=O)cc1`, 6.52%. As for `O=C1Nc2ccc(I)cc2C1=Cc1cc(Br)c(O)c(Br)c1`, the inhibition stood at 2.17%. With `Fc1ccc(-c2ncn(CCCN3CCOCC3)c2-c2ccncc2)cc1`, the inhibition is -1.13%. Take `CN(C)CCCNc1nccc(-c2c(-c3ccc(F)cc3)nn3cc(C(F)(F)F)ccc23)n1`: the inhibition turned out to be 0.14%. For the compound `COc1cccc(/C=N/Nc2ncnc3c2cnn3-c2cccc(OC)c2)c1`, the inhibition was 4.14%.

Regarding `O=C1Nc2ccccc2/C1=C/Nc1ccc(-n2cncn2)cc1`, the inhibition was determined as 5.57%. Turning to `COc1cc2ncn(-c3cc(OCc4cccs4)c(C(N)=O)s3)c2cc1OC`, the inhibition came to 4.09%. The result for `Fc1ccc(-c2nc3n(c2-c2ccncc2)CCS3)cc1` reads 4.84%; that for `O=C1NC(=O)C(c2cccc(Cl)c2)=C1Nc1ccc(Cl)c(C(=O)O)c1`, 8.96%.

As usually defined, the inhibition is the drop in the measured response relative to a control, in per cent.
